Compound activity: PubChem BioAssay, several laboratories
Sampled rows, rich in hits. Any-hit rate of the full collection: about 27%.
CYP2C9 inhib = human CYP2C9 inhibition. 20% of 96,000 active. AID 777. inhibition, % at 5 µM. CYP2C9 Supersomes, luciferin-H conversion, luminescence;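 active = blocking of liver enzyme CYP2C9 beyond about 50% at 5 µM, limit read from the data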
Target sequence (P11712 whole entry, looked up): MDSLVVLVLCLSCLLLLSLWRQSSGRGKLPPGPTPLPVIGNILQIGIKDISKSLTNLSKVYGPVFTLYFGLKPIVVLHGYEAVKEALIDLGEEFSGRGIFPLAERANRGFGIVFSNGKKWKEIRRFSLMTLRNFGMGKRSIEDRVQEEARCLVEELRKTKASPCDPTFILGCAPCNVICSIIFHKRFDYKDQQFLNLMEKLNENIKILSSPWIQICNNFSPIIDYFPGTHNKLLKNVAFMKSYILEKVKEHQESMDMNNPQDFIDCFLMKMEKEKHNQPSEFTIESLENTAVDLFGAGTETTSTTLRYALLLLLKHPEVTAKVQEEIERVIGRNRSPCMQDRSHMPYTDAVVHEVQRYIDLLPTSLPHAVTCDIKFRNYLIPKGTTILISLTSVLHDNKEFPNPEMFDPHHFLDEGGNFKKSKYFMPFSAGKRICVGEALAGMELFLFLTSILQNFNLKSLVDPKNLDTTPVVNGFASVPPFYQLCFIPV
Cav32 inh = human Cav3.2 channel inhibition, primary screen. B-score at 10 µM. 4% of 100,000 active. AID 449739. Cav3.2-expressing cells, Fluo-4 calcium fluorescence FDSS; hits give low values. O95180;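 active = single-dose well whose peak fluorescence ratio is a statistical outlier from its plate by either plate-standardised score or position-corrected B-score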
CYP2C19 act = activators of human cytochrome P450 2C19. recombinant CYP2C19, luciferin-H EGE luminescence; hits give high values; 0 = fully inhibited enzyme, 1 = untreated enzyme. 96,000 tested, under 10 active. P33261. AID 1025. activation factor at 5 µM;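 active = activation factor of at least 2 at 5 µM in the primary screen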
CYP2C9 activ = increases human cytochrome P450 2C9 activity; 1.4% of 96,000 active; activation factor at 5 µM; recombinant CYP2C9, luciferin-H conversion, luminescence; hits give high values; factor 1 = untreated enzyme, 0 = blocked; AID 1024; P11712;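 active = activation factor of 2 or more for CYP2C9 at a 5 µM dose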
CYP2C19 inhib = inhibitors of human CYP2C19; P33261; CYP2C19 Supersomes, luciferin-H EGE luminescence, 30 min; inhibition, % at 5 µM; 21% of 96,000 active; AID 778;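 active = CYP2C19 inhibition above a set limit at 5 µM in the primary screen, cut at about 50% in these data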
Large screens that a line does not name were inactive.

CCCCn1c(N)c(-c2nc3ccccc3s2)c2c([N+](=O)[O-])nn(CC)c(=O)c21	CYP2C9 inhib 68
CCC1/C(=N\O)CC(c2ccco2)NC1c1ccco1 (stereo not given)	none
COc1ccc(OC)c(NS(=O)(=O)c2cc(OC)ccc2OC)c1	CYP2C9 inhib 59, CYP2C19 inhib 96
COc1ccc(-c2ocnc2C(=O)Nc2ccccc2N2CCCCC2)cc1	CYP2C9 inhib 57
Cc1ccccc1NCc1ccccc1O	CYP2C19 inhib 59
COc1cccc(NS(=O)(=O)c2ccc(Br)s2)c1	CYP2C9 inhib 84.2, CYP2C19 inhib 100.0
NC(=S)n1[nH]c(-c2ccc([N+](=O)[O-])cc2)c(N=Nc2ccc(O)cc2)c1=O	CYP2C9 inhib 75.5 (no result: Cav32 inh)
COC(=O)C[C@H]1c2cc(C(F)(F)F)ccc2S(=O)(=O)N1Cc1ccccc1	none (no result: CYP2C9 inhib, CYP2C19 act, CYP2C9 activ, CYP2C19 inhib)
O=C(Nc1nc2ccccc2s1)c1cnccn1	CYP2C19 inhib 65
COc1ccccc1NC(=O)CSc1nnc(C2CCCCC2)o1	CYP2C19 inhib 56
COc1ccc(-c2noc3c2-c2nc(-c4ccc(C)cc4)sc2CC3)cc1	none (no result: CYP2C9 inhib, CYP2C19 act, CYP2C9 activ, CYP2C19 inhib)
Cc1ccnc(NS(=O)(=O)c2cccc3nsnc23)c1	none
CC(=NCCc1ccccc1)C1=C(O)COC1=O	none
O=C(COc1ncnc2scc(-c3ccc(F)cc3)c12)NCc1ccco1	none
Cc1ccc(S(=O)(=O)N/N=C\c2cccnc2)cc1	none
CCOC(=O)N1CCN(S(=O)(=O)c2ccc3c(c2)CCN3C(=O)C2CC2)CC1	none
O=C(Nc1nonc1NC(=O)C1CCCCC1)C1CCCCC1	none
CCOC(=O)c1ccc(N2C(=O)CC(N(C)CCc3ccc(OC)c(OC)c3)C2=O)cc1 (stereo not given)	CYP2C9 inhib 55, CYP2C19 inhib 73
CC(C)NC(=O)CN1CCN(c2ncccn2)CC1	none
c1ccc(CNn2nnnc2-c2ccccc2)cc1	CYP2C19 inhib 68
CC(C)c1ccccc1NC(=S)NN(Cc1ccccc1)c1ccccc1	Cav32 inh -6.94, CYP2C19 inhib 62.5
COc1cccc(NC(=S)NNC(=O)C(C)n2nc(C)c([N+](=O)[O-])c2C)c1 (stereo not given)	none
CC(=O)Nc1ccc2nc(-c3ccccn3)[nH]c2c1	none
CC(=O)N=c1sc2nc3ccccc3nc2n1N(C(C)=O)C(C)=O	none (no result: Cav32 inh)
CCc1nnc(NC(=O)c2cccc(OC)c2)s1	none
CCc1nnc(NC(=O)c2ccc(S(=O)(=O)N3CCCc4ccccc43)cc2)o1	CYP2C9 inhib 62
CC(C)n1c(=S)[nH]c2ccccc2c1=O	none
CCn1c(COc2cccc3ccccc23)nnc1SCC(N)=O	none
CC1c2nc3ccccc3n2C(CC(=O)NCc2ccccn2)C(=O)N1Cc1ccccc1 (stereo not given)	CYP2C19 inhib 80
CCOC(=O)c1c(C)n(C)c2cc(Br)c(C)cc12	none
CCOC(=O)Cc1nn2c(=O)cc(C)nc2s1	Cav32 inh -5
N#CC1=C(N)OC2=C(C(=O)CCC2)C1Cc1ccccc1 (stereo not given)	none (no result: CYP2C9 inhib, CYP2C19 act, CYP2C9 activ, CYP2C19 inhib)
CCN(Cc1ccccc1)C(=O)c1cc2c(=O)oc3ccc(C)cc3c2s1	none
CCCn1nnnc1SCC(=O)Nc1cccc(NC(=O)c2ccco2)c1	CYP2C9 inhib 60, CYP2C19 inhib 75
CCn1c2ccccc2c2cc(/C=N/n3cnnc3)ccc21	CYP2C9 inhib 74, CYP2C19 inhib 97
CC1CC(C)CN(C(=O)Cn2c(=O)n(CCCCC(=O)NC3CCCC3)c(=O)c3ccccc32)C1 (stereo not given)	CYP2C9 inhib 74
Cc1onc(-c2c(F)cccc2Cl)c1C(=O)Nc1nnc(-c2ccccc2)s1	none
CC12CCC(C(=O)N3CCN(C(c4ccccc4)c4ccccc4)CC3)(OC1=O)C2(C)C (stereo not given)	CYP2C9 inhib 86
Nc1c(S(=O)(=O)c2cccs2)c2nc3ccccc3nc2n1/N=C/c1cccc(O)c1	CYP2C9 inhib 80
COC(=O)c1cccc(CSc2nnc(-c3ccco3)n2-c2ccccc2)c1	CYP2C9 inhib 67.6
COc1ccc(C(=O)NCC(=O)OCC(=O)Nc2cc(OC)ccc2OC)cc1	CYP2C19 inhib 71
COC(=O)c1cc(Br)c(=O)n(-c2ccc(F)cc2)c1	CYP2C19 inhib 89.2
